Records with an inconclusive call do not appear. A call without a number means that no potency is given here. The source made the active and inactive calls. Unless noted, the call rests on the fitted dose curve; in most records, active means well fitted curve in the direction sought with a large enough effect in the repeat runs; inconclusive means weak or mixed curves; inactive means no such curve, though single readings can be large; an effect the other way counts as inactive or inconclusive.
Legend:
[1] = qHTS assay to identify small molecule antagonists of the thyroid receptor (TR) signaling pathway - cell viability counter screen (AID 743064); further: nearly all actives have a fitted effect of over 50% in size; further: potency means the concentration at half of the fitted maximal effect
In short: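 In-well cytotoxicity read by CellTiter-Fluor (30 min, 37 C) following 23.5 h exposure of GH3 cells bearing a TRE-luciferase sensor. Compounds were added alongside 1 nM (final) T3 to drive TR transactivation.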

[2] = qHTS assay to identify small molecule antagonists of the thyroid receptor (TR) signaling pathway (AID 743065); further: nearly all actives have a fitted effect of over 55% in size; further: potency means the concentration at half of the fitted maximal effect
In short: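 Antagonism measured as loss of luciferase signal in GH3 cells stably carrying a TRE-luciferase reporter, co-treated with compound and T3 (1 nM final) for 23.5 h at 37 C. Viability was read in the same well by CellTiter-Fluor.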

[3] = system: thyroid hormone receptor (rat, GH3 cells); assay: qHTS assay to identify small molecule agonists of the thyroid receptor (TR) signaling pathway (AID 743066; calls by dose curve)
[4] = molecular target: Estrogen receptor (Homo sapiens) (UniProt P03372); assay: qHTS assay to identify small molecule antagonists of the estrogen receptor alpha (ER-alpha) signaling pathway (AID 743069; active means well fitted curve in the direction sought with a large enough effect in the signal ratio in the repeat runs, not every such curve was filed as active; the % refers to the signal ratio)
In short: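 Fluorescence intensity from a beta-lactamase FRET substrate served as the read-out. Cells: HEK293 with stably integrated ER-alpha-UAS-bla reporter. Agonist 17beta-estradiol was co-added with compounds; incubation 18 hr at 37C, substrate 2 hr at room temperature.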

[5] = molecular target: Estrogen receptor (Homo sapiens) (UniProt P03372); assay: qHTS assay to identify small molecule agonists of the estrogen receptor alpha (ER-alpha) signaling pathway (AID 743075; calls by dose curve)
[6] = molecular target: Estrogen receptor (Homo sapiens) (UniProt P03372); assay: qHTS assay to identify small molecule agonists of the estrogen receptor alpha (ER-alpha) signaling pathway using the BG1 cell line (AID 743079); further: nearly all actives have a fitted effect of over 20% in size
[7] = qHTS assay to identify small molecule antagonists of the estrogen receptor alpha (ER-alpha) signaling pathway using the BG1 cell line (AID 743080; calls by dose curve; further: series mostly up to about 70 µM; nearly all actives have a fitted effect of over 25% in size)
In short: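 Antagonist mode: compounds in DMSO were pinned onto BG1-Luc-4E2 cells alongside 17beta-estradiol agonist, incubated 21.5 h, and ERE-driven luciferase measured with ONE-Glo. Cytotoxicity was multiplexed using CellTiter-Fluor fluorescence.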

[8] = qHTS assay to identify small molecule antagonists of the estrogen receptor alpha (ER-alpha) signaling pathway using the BG1 cell line - cell viability counter screen (AID 743081);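 further: compound given together with 17beta-estradiol as the ER stimulus; series mostly up to about 70 µM; nearly all actives have a fitted effect of over 45% in size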
[9] = qHTS assay to identify aromatase inhibitors - cell viability counter screen (AID 743084);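 further: cells stimulated with testosterone during compound exposure; nearly all actives have a fitted effect of over 55% in size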
[10] = molecular target: Aryl hydrocarbon receptor (Homo sapiens) (UniProt P35869); assay: qHTS assay to identify small molecule that activate the aryl hydrocarbon receptor (AhR) signaling pathway (AID 743085); further: nearly all actives have a fitted effect of over 15% in size; further: potency means the concentration at half of the fitted maximal effect;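 on activation: HG2L7.5c1 human HepG2 liver cells with stably integrated DRE-driven firefly reporter; series mostly up to about 70 µM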
In short: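 Luminescence (ONE-Glo) from a dioxin-responsive-element luciferase reporter in HG2L7.5c1 HepG2 cells after 24 hr compound exposure at 37C; viability measured by CellTiter-Fluor fluorescence beforehand.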

[11] = molecular target: Peroxisome proliferator-activated receptor gamma (Homo sapiens) (UniProt P37231); assay: qHTS assay to identify small molecule antagonists of the peroxisome proliferator-activated receptor gamma (PPARg) signaling pathway (AID 743191; calls by dose curve; further: series mostly up to about 63 µM; nearly all actives have a fitted effect of over 30% in size)
In short: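 Beta-lactamase reporter under UAS control in HEK293H PPARg-bla cells; compound treatment 17 h at 37C. Read-out: fluorescence intensity after 1 h room-temperature incubation with LiveBLAzer B/G FRET substrate.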

[12] = qHTS assay to identify small molecule antagonists of the peroxisome proliferator-activated receptor gamma (PPARg) signaling pathway - cell viability counter screen (AID 743194); details: Potency: co-treated with 50 nM rosiglitazone; further: nearly all actives have a fitted effect of over 55% in size
In short: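 Viability was measured as CellTiter-Glo luminescence in GeneBLAzer PPARg UAS-bla HEK293H cells. These cells had been exposed 17 h at 37 C to compounds together with rosiglitazone at 50 nM final, with the beta-lactamase readout taken in the same wells.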

[13] = qHTS assay for small molecule agonists of the antioxidant response element (ARE) signaling pathway - cell viability counter screen (AID 743203; calls by dose curve; further: nearly all actives have a fitted effect of over 55% in size)
In short: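 ATP content via CellTiter-Glo luminescence served as the viability measure. Cells: ARE-bla HepG2, 2,000 per well. Exposure: 16 hrs, 37C/5% CO2.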

[14] = qHTS assay for small molecule activators of the heat shock response signaling pathway - cell viability counter screen (AID 743209); further: nearly all actives have a fitted effect of over 50% in size
In short: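 Compounds dissolved in DMSO were added to overnight-plated HSE-bla HeLa cells and left 5 h at 37 C. Cell viability was quantified by luminescence using CellTiter-Glo.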

[15] = qHTS assay for small molecule activators of the heat shock response signaling pathway (AID 743210; active means well fitted activation curve with a large enough effect in the signal ratio in the repeat runs, with a control signal flat, not every such curve was filed as active; the % refers to the signal ratio;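 further: HeLa cells with beta-lactamase reporter driven by heat shock elements; series mostly up to about 63 µM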)
In short: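 Fluorescence from a cleaved B/G FRET substrate (2.5 h, room temp) reports HSE-driven beta-lactamase in HeLa cells treated 5 h at 37 C with DMSO-dissolved compounds.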

[16] = qHTS assay to identify small molecule antagonists of the estrogen receptor alpha (ER-alpha) signaling pathway - cell viability counter screen (AID 743074; calls by dose curve; further: nearly all actives have a fitted effect of over 45% in size)
Aromatase (Homo sapiens) = Aromatase (Homo sapiens) (UniProt P11511); assay: qHTS assay to identify aromatase inhibitors (AID 743083)
[17] = qHTS assay to identify small molecule that activate the aryl hydrocarbon receptor (AhR) signaling pathway - cell viability counter screen (AID 743086);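 further: HepG2 liver cells carrying the AhR DRE luciferase reporter; series mostly up to about 70 µM; nearly all actives have a fitted effect of over 45% in size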
In short: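 Cytotoxicity counter screen: CellTiter-Fluor signal (30 min, 37 C) in 4000 HepG2 cells/well carrying the DRE-luciferase reporter, following 24 h compound exposure at 37 C.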

[18] = molecular target: Peroxisome proliferator-activated receptor gamma (Homo sapiens) (UniProt P37231); assay: qHTS assay to identify small molecule agonists of the peroxisome proliferator-activated receptor gamma (PPARg) signaling pathway (AID 743094; active means well fitted activation curve with a large enough effect in the signal ratio in the repeat runs, not every such curve was filed as active; the % refers to the signal ratio)
In short: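 Agonism was assessed in a beta-lactamase reporter system, HEK293H cells with a stably integrated UAS-bla construct under PPARg control; the 17 h treatment at 37C preceded a 1 h room-temperature FRET substrate read.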

[19] = qHTS assay for small molecule agonists of the antioxidant response element (ARE) signaling pathway (AID 743202; active means well fitted activation curve with a large enough effect in the signal ratio in the repeat runs, not every such curve was filed as active; the % refers to the signal ratio)
In short: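 Beta-lactamase reporter activity, read as fluorescence intensity, reflects ARE/Nrf2 pathway induction in HepG2 cells after 16 h compound exposure at 37 C; substrate loading was 2 h at room temperature.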

Chain of Peroxisome proliferator-activated receptor gamma (Homo sapiens) (P37231 whole entry, looked up): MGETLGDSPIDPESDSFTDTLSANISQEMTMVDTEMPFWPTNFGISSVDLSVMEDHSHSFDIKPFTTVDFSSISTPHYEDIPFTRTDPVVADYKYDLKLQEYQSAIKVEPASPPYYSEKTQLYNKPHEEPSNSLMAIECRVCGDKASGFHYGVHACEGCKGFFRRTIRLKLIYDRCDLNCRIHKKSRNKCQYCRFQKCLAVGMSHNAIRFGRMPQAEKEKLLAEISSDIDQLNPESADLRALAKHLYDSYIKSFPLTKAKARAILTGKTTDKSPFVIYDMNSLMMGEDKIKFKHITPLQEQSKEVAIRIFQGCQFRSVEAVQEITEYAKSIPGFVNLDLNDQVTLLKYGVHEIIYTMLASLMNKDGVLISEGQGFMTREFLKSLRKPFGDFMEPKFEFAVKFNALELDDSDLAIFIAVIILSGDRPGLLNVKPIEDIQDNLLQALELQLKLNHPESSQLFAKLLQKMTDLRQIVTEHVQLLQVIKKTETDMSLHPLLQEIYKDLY
Chain of Estrogen receptor (Homo sapiens) (P03372 whole entry, looked up): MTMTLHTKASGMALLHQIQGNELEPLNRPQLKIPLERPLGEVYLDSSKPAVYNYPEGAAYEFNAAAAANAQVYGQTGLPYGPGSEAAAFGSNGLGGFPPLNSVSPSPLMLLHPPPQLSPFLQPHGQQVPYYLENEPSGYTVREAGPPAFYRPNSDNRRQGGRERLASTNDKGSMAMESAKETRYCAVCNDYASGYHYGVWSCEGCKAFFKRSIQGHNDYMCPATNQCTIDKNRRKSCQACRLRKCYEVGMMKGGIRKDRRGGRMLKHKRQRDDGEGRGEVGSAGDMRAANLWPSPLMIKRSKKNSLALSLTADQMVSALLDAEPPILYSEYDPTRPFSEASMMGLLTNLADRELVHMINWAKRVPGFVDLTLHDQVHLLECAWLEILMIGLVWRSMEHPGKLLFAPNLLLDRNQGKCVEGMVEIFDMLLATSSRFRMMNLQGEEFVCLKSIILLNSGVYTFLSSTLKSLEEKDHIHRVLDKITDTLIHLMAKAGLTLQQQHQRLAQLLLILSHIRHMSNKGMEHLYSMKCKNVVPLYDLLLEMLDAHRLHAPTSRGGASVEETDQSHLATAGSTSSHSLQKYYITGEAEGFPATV
Chain of Aromatase (Homo sapiens) (P11511 whole entry, looked up): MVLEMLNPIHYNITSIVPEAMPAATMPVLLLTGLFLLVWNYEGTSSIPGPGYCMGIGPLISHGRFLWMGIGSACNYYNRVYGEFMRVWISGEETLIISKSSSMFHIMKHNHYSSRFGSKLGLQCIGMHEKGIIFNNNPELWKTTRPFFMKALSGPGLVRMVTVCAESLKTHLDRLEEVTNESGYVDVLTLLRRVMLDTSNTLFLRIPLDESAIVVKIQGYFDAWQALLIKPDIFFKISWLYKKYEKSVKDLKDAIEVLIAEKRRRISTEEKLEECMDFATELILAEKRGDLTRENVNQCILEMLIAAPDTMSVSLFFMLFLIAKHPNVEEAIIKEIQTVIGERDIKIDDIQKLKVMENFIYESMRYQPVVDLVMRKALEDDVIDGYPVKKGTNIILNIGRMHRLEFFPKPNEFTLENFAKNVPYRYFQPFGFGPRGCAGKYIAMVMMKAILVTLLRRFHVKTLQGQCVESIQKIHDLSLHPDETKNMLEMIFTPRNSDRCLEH
Chain of Aryl hydrocarbon receptor (Homo sapiens) (P35869 whole entry, looked up): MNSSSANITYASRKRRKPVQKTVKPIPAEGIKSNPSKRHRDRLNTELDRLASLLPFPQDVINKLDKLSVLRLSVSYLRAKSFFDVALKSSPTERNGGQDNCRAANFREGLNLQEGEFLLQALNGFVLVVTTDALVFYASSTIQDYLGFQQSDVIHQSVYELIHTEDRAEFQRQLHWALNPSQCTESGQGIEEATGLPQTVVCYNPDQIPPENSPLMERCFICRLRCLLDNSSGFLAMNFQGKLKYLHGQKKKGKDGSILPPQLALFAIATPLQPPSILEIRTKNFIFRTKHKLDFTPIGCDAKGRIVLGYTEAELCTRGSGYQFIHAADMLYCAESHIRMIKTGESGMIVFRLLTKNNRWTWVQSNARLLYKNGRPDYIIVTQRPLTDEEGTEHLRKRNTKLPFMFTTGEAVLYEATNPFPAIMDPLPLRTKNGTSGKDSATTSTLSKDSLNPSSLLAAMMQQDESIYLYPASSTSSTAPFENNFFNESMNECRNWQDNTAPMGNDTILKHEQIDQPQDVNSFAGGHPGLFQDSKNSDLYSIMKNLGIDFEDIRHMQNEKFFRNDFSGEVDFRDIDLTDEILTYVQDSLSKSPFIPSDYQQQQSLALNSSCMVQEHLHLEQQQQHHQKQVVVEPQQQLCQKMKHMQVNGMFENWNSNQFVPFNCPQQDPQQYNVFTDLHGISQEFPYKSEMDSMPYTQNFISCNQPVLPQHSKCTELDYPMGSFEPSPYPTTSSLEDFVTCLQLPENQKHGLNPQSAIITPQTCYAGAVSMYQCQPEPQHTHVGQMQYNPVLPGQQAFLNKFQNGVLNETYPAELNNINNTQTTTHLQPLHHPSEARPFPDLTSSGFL

| Structure (SMILES) | Potency [1] | Potency [2] | Potency [3] | Potency [4] | Potency [5] | Potency [6] | Potency [7] | Potency [8] | Potency [9] | Potency [10] | Potency [11] | Potency [12] | Potency [13] | Potency [14] | Potency [15] | Potency [16] | Potency (Aromatase (Homo sapiens)) | Potency [17] | Potency [18] | Potency [19] |
| --- | --- | --- | --- | --- | --- | --- | --- | --- | --- | --- | --- | --- | --- | --- | --- | --- | --- | --- | --- | --- |
| COc1cc(C[C@@H](C)N)c(OC)cc1Br | 62.8 µM (active) | 56 µM (active) | inactive | inactive | inactive | inactive | inactive | inactive | inactive | inactive | inactive | inactive | inactive | inactive | inactive | – | – | – | – | – |
| CCCCC1C(=O)NC(=O)N(C2CCCCC2)C1=O (centres undefined) | inactive | inactive | inactive | – | inactive | inactive | inactive | inactive | inactive | inactive | – | inactive | inactive | inactive | inactive | inactive | inactive | inactive | inactive | inactive |
| CC(C)c1ccc(NC(=O)N(C)C)cc1 | inactive | inactive | inactive | inactive | inactive | – | – | inactive | inactive | 68.5 µM (active) | – | inactive | inactive | inactive | inactive | inactive | inactive | inactive | inactive | inactive |
| NC(=O)CF | inactive | inactive | inactive | – | inactive | inactive | inactive | inactive | inactive | inactive | – | inactive | inactive | inactive | inactive | inactive | inactive | inactive | inactive | inactive |
| CC(C)CCON=O | inactive | inactive | inactive | – | – | – | – | inactive | inactive | inactive | inactive | inactive | inactive | inactive | inactive | inactive | inactive | inactive | inactive | inactive |
| O=C(O)c1cc(Cl)ccc1Cl | inactive | inactive | inactive | – | – | – | – | inactive | inactive | inactive | – | inactive | inactive | inactive | inactive | inactive | inactive | inactive | inactive | inactive |
| Cc1ccc(N)c(C)c1 | inactive | inactive | inactive | – | – | – | – | inactive | inactive | inactive | – | inactive | inactive | inactive | inactive | inactive | inactive | inactive | inactive | inactive |
| O=C(N[C@H]1CN2CCC1CC2)c1ccc2c(c1)OCCO2 | inactive | inactive | inactive | – | – | – | – | inactive | inactive | inactive | – | inactive | inactive | inactive | inactive | inactive | inactive | inactive | inactive | inactive |
| Nc1cc(Cl)cc(C(=O)O)c1Cl | inactive | inactive | inactive | – | – | – | – | inactive | inactive | inactive | inactive | inactive | inactive | inactive | inactive | inactive | inactive | inactive | inactive | inactive |
| C=CCSSCC=C | inactive | inactive | inactive | – | – | – | – | inactive | inactive | inactive | – | – | inactive | inactive | inactive | inactive | inactive | inactive | inactive | inactive |
| Cc1cccc(C)c1NC1=NCCCS1 | inactive | inactive | inactive | – | inactive | inactive | inactive | – | inactive | inactive | – | inactive | inactive | inactive | inactive | inactive | inactive | inactive | – | – |
| FC(F)OC(F)(F)C(F)Cl (centres undefined) | inactive | inactive | inactive | – | – | – | – | inactive | inactive | inactive | – | inactive | inactive | inactive | inactive | inactive | inactive | inactive | inactive | inactive |
| N#CC1(N=NC2(C#N)CCCCC2)CCCCC1 | inactive | inactive | inactive | – | – | – | – | inactive | inactive | inactive | – | inactive | inactive | inactive | inactive | inactive | inactive | inactive | inactive | – |
| O=C(NCNC(=O)NC1C(=O)NC(=O)N1CO)NC1C(=O)NC(=O)N1CO (centres undefined) | inactive | inactive | inactive | – | – | – | – | inactive | inactive | inactive | inactive | inactive | inactive | inactive | inactive | inactive | inactive | inactive | inactive | inactive |
| CC[N+]1(C)CCCC(OC(=O)C(O)(c2ccccc2)c2ccccc2)C1 (centres undefined) | inactive | inactive | inactive | – | – | – | – | inactive | inactive | inactive | – | inactive | inactive | inactive | inactive | inactive | inactive | inactive | inactive | inactive |

From PubChem BioAssay (Tox21)
